Here are results for 48 compounds from PubChem BioAssay AID903 (National Center for Advancing Translational Sciences (NCATS), 2007).

The structures appear in SMILES notation. In all, about 55,000 compounds went through this assay and about 340 (0.62%) were called active. Roughly 3% stayed inconclusive and do not appear here. For the sample, actives were picked, then their nearest neighbours and some compounds at random. Values without a mark were called inactive. Calls follow the shape of the dose curve; as a rule, active = well fitted cell-killing curve with a large enough effect; inconclusive = small, poorly fitted or top-dose-only effect; inactive = no such curve, though single readings can be large or run the other way.
Potency is read from the fitted curve at half-maximal effect.

The experiment in a line: qHTS Screen for Compounds that Selectively Target Cancer Cells with p53 Mutations: Cytotoxicity of p53 Null Cells at the Permissive Temperature. Also: nearly all actives have a fitted effect of over 55% in size.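 As to activity change, negative = cytotoxicity: 0% = DMSO only and -100% = full killing by 100 µM tamoxifen.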 The settings on record: H1299-neo p53 null cells, ATP luminescence, 24 h, 32C; series mostly up to 46.1 µM; activity change, negative = cytotoxicity: at the top concentration. From the text:
NIH Chemical Genomics Center [NCGC] NIH Molecular Libraries Screening Centers Network [MLSCN] MLSCN Grant: 1 X01 MH079844-01 Assay Submitter (PI): Dr. SUN, YI, University of Michigan NCGC Assay Overview: Synthetic Lethal Screen for Compounds to Kill Cancer Cells with p53 Mutation. Tumor suppressor gene p53 serves as a major cellular barrier against tumorigenesis. […] The goal of this screening is to identify small molecule probes that selectively kill cancer cells with mutations in p53. This screening was carried out using two lines of H1299 lung cancer cells. The H1299-p53 A138V line express a temperature sensitive p53 mutant (p53ts) in which the mutant p53 protein (A138V) is in the mutant confirmation when grown at 39C (the nonpermissive temperature) and in the wild type conformation when grown at 32C (the permissive temperature). A H1299-neo line (p53 null) grown at both 39C and 32C were used as counter-screens to filter out false positive associated with temperature shifting. The small molecular compounds that selectively target mutant p53-containing cancer cells were selected as candidate probes for further study. A cytotoxicity assay based on the measurement of ATP contents in cells was used in this screen. Concentration-responses of all the compounds in the library collection were determined in qHTS using the cell lines and temperature conditions as above.
NCGC Assay Protocol Summary: Both the H1299-p53A138V and H1299-neo cell lines were provided by Dr.Yi Sun, a PI at the University Michigan. The cells were maintained and cultured at 37C. The resuspended frozen cells were used to plate the cells in the 1536-well assay plates at a density of 600 cells per well in 5 ul medium. The assay plates with the cells were incubated at 37C for 16 to 30 hours before the experiments. The library compounds in DMSO solution were added to the cells in assay plates and incubated 24 hours at 39C (for mutant p53 conformation) or 32C (for normal p53 conformation as control). An ATP_lite assay kit (PerkinElmer) was used to determine the cell viability. Tomaxifen (100uM) was used as the positive control for cell killing. Data were normalized to the controls for basal activity (DMSO only) and 100% killing (100uM tamoxifen). AC50 values were determined from concentration-response data modeled with the standard Hill equation. P53 assay protocol: 1. Reagent; 5 uL H1299-p53A138V or H1299-neo cell cells/well 2. Time; overnight; 37C incubation 3. Compounds; 23 nL; 5.9 nM to 46 uM 4. Controls; 23 nL; Tamoxifen 100 uM 5. Time; 24 hr; 32C incubation 6. Reagent; 3 uL; ATP_Lite reagent 7. Time; 20 min; Room Temperature 8. Detection; Luminescence; Viewlux plate reader Keywords: p53, synthetic lethal, cancer, cell viability, cytotoxicity, H1299 cell line, luminescence, MLSMR, MLSCN, NIH Roadmap, qHTS, NCGC
Consider `Cc1cc(C)cc(NC(=O)Cc2csc(C)n2)c1`, for which the “activity change, negative = cytotoxicity” value is -5.68%.

As to `CCC(CC)c1nn2cc(-c3ccccc3)nc2s1`, the Potency is 6.31 µM (active).

Turning to `COc1ccc(-n2ccn(CC(=O)Nc3ccc(C)c(C)c3)c(=O)c2=O)cc1OC`, the “activity change, negative = cytotoxicity” value is 8.42%.

In the case of `COc1ccc(CNC(=O)CS(=O)Cc2nc(-c3cccc(C)c3)oc2C)cc1` (stereo not drawn), the “activity change, negative = cytotoxicity” value is -2.83%.

In the case of `Cc1ccc(CSc2nc3cccnc3n2Cc2ccc(C(=O)NC3CC3)cc2)cc1`, the Potency was 2.51 µM (active).

As for `CCc1ccc(CNC(=O)C2CCN(c3nn4cc(-c5ccc(F)cc5)nc4s3)CC2)cc1`, the “activity change, negative = cytotoxicity” value was 0.0691%.

With `COc1ccc(CCNC(=O)c2c3c(nc4ccccc24)C(=O)N(C2CCCCC2)C3)cc1OC`, the “activity change, negative = cytotoxicity” value was -8.55%.

With `CCOC(=O)c1c(/N=C/c2cc(C)ccc2O)sc2c1CCC2`, the “activity change, negative = cytotoxicity” value is 6.17%.

As to `COc1ccc2oc(-c3cccc(NC(=O)CSc4ccc(Cl)cc4)c3)nc2c1`, the “activity change, negative = cytotoxicity” value is -26.4%.

For the compound `COC(=O)c1cc2occc2n1Cc1nc(-c2ccc(C)cc2)oc1C`, the “activity change, negative = cytotoxicity” value was -11.9%.

Take `CCCc1nn2c(=O)cc(COC(=O)c3ccc(NC(=O)C(C)Oc4ccccc4)cc3)nc2s1` (stereo not drawn): the “activity change, negative = cytotoxicity” value was -6.2%.

On to `O=C(NC1CCCCC1)c1ccc2c(c1)N(Cc1ccc(Cl)cc1)C(=O)c1ccccc1S2=O` (stereo not drawn), for which the “activity change, negative = cytotoxicity” value was -5.35%.

Regarding `COc1ccc(-c2cc3ccc(OCc4nn[nH]n4)cc3oc2=O)cc1`, the Potency is 12.6 µM (active).

For the compound `Cc1ccc(-n2c(CNc3ccc(F)cc3)nnc2SCC(=O)N2CCOCC2)cc1`, the “activity change, negative = cytotoxicity” value was -5.26%.

As for `O=S(=O)(c1ccc(Br)cc1)c1nnn2c1nc(NC1CCCCCC1)c1sccc12`, the “activity change, negative = cytotoxicity” value is 2.98%.

For the compound `Cc1ccc(CN2CCC(CNC(=O)c3cnn(-c4ccccc4Cl)c3C3CCN(C(=O)OC(C)(C)C)CC3)CC2)cc1`, the “activity change, negative = cytotoxicity” value was 15.7%.

For the compound `O=c1c2cccnc2n(Cc2cccc(F)c2)c(=O)n1Cc1ccccc1Cl`, the “activity change, negative = cytotoxicity” value was -7.53%.

As for `Cc1c(C(=O)NCc2ccccc2Br)oc2ccc3c(c12)C(=O)CC(C)(C)O3`, the Potency was 10 µM (active).

For the compound `Cc1cc(C)cc(OC(C)C(=O)Nc2nc3c(s2)CCCC3)c1` (stereo not drawn), the “activity change, negative = cytotoxicity” value was 7.37%.

Turning to `CC(C)C(OC(=O)c1cccs1)C(=O)NC1CCCCC1` (stereo not drawn), the “activity change, negative = cytotoxicity” value was -5.17%.

On to `COc1cc(C(=O)N2CCN(C(=O)COc3cccc(C)c3)CC2)cc(OC)c1OC`, for which the “activity change, negative = cytotoxicity” value was -0.0506%.

As to `Cc1nn2c(=O)cc(COC(=O)c3ccccc3NC(=O)COc3ccccc3C)nc2s1`, the “activity change, negative = cytotoxicity” value is -5.39%.

As for `CCN(CC)S(=O)(=O)c1nnc(NC(=O)COc2ccccc2Cl)s1`, the “activity change, negative = cytotoxicity” value was -17.3%.

In the case of `Cc1cc(=O)n(CC(=O)Nc2cccc([N+](=O)[O-])c2)c(-n2nc(C)cc2C)n1`, the “activity change, negative = cytotoxicity” value was -0.133%.

Take `Cc1ccc(CNC(=O)CCC(=O)N2CC(C)Sc3ccccc32)cc1` (stereo not drawn): the “activity change, negative = cytotoxicity” value is 0.966%.

For `CCOC(=O)c1c(C)[nH]c(CCC(=O)NCCCN2CCN(c3cc(C)ccc3C)CC2)c1C`, the “activity change, negative = cytotoxicity” value is 9.67%.

`COC(=O)CSc1ccc2nnc(CCNS(=O)(=O)c3ccc(C)cc3)n2n1`: the “activity change, negative = cytotoxicity” value was 0.172%.

Consider `CCC(=O)NCc1cc(-c2nn(C)c(=O)c3ccccc23)ccc1OC`, for which the “activity change, negative = cytotoxicity” value is -3.54%.

Regarding `O=C(CSc1nccn1Cc1ccc(Cl)cc1)NCc1ccccc1`, the “activity change, negative = cytotoxicity” value is 7.59%.

Turning to `CC(C)NC(=S)N1CCN(S(C)(=O)=O)CC1`, the “activity change, negative = cytotoxicity” value was -2.79%.

Take `N#CC1(NC(=O)COc2ccc3oc4ccccc4c3c2)CCCCC1`: the “activity change, negative = cytotoxicity” value is -4.07%.

Regarding `COc1ccc(NC(=O)c2ccco2)cc1NC(=O)c1ccc(C#N)cc1F`, the activity change, negative = cytotoxicity is -5.82% [at 9.22 µM].

Regarding `CC1CCc2noc(NC(=O)c3ccc([N+](=O)[O-])cc3)c2C1` (stereo not drawn), the “activity change, negative = cytotoxicity” value is -0.123%.

For `CCOc1ccccc1C(=O)Nc1ccc(S(=O)(=O)N2CCCCC2c2cccnc2)cc1` (stereo not drawn), the “activity change, negative = cytotoxicity” value is 3.25%.

As to `O=C(NCC(c1ccc(Cl)cc1)N1CCOCC1)c1ccccc1F` (stereo not drawn), the “activity change, negative = cytotoxicity” value is 0.172%.

For the compound `Cc1ccc(CNC(=O)CCNS(=O)(=O)c2ccc3c(c2)oc(=O)n3C)cc1`, the “activity change, negative = cytotoxicity” value is -2.38%.

For the compound `Cc1cc(-c2ccc(C)c(S(=O)(=O)N3c4ccccc4CC3C)c2)on1` (stereo not drawn), the “activity change, negative = cytotoxicity” value was 13.3%.

Consider `COc1ccccc1C1C(C(=O)N2CCCCC2)=C(C)Nc2nc3ccccc3n21` (stereo not drawn), for which the “activity change, negative = cytotoxicity” value was 12.2%.

Take `Brc1ccc(-c2noc(-c3ccccc3)n2)o1`: the “activity change, negative = cytotoxicity” value was -13.7%.

Turning to `CCOc1ccc(C(O)Cc2nc3ccccc3n2C)cc1` (stereo not drawn), the “activity change, negative = cytotoxicity” value is -7.33%.

For the compound `Cc1cc2c(cc3c(SCc4nc(-c5ccccc5)oc4C)nnc(C)n32)o1`, the “activity change, negative = cytotoxicity” value is 0.258%.

On to `CCc1cc2c(-c3ccccc3)cc(=O)oc2c2c1OCN(Cc1ccc(C)cc1)C2`, for which the “activity change, negative = cytotoxicity” value was -8.96%.

For the compound `Cc1ccc(-n2nnnc2CNC(=O)c2ccccc2C)cc1C`, the “activity change, negative = cytotoxicity” value was 9.36%.

Take `O=C(Nc1c2c(nc3ccccc13)CCCC2)c1ccccc1Br`: the “activity change, negative = cytotoxicity” value was -2.95%.

On to `COc1ccc(C(=O)NCC(c2ccc(N(C)C)cc2)N2CCc3ccccc32)c(OC)c1` (stereo not drawn), for which the “activity change, negative = cytotoxicity” value is 0.255%.

Regarding `CCOC(=O)C1=C(c2ccccc2)Nc2ncnn2C1c1ccc(Cl)cc1` (stereo not drawn), the “activity change, negative = cytotoxicity” value is 24.7%.

For the compound `Cc1cccc(-c2nnc(SCC(=O)N3CCCc4ccccc43)o2)c1`, the “activity change, negative = cytotoxicity” value was 1.58%.

For `CCOC(=O)c1ccc(NC(=O)C2CC(=O)NC(=Nc3ccc(C)c(C)c3)S2)cc1` (stereo not drawn), the “activity change, negative = cytotoxicity” value was -12.3%.
